In PubChem BioAssay (Tox21) one finds Potency and outcome data, which are given here for 8 molecules.

Values joined by “and” are separate entries in the source; they are usually repeats but may differ in a detail not shown here. Identical values can stand only once. Records with an inconclusive call do not appear. The source holds several records for some structures; these can differ, active in one and inactive in another. Active and inactive are the calls of the source. Unless noted, calls follow the shape of the dose curve; as a rule, active = well fitted curve in the direction sought with a large enough effect in the repeat runs; inconclusive = weak or mixed curves; inactive = no such curve, though single readings can be large; an effect the other way counts as inactive or inconclusive.

Assay [1] deals with Retinoic acid receptor RXR-alpha (Homo sapiens) (UniProt P19793). Kind of assay: qHTS assay to identify small molecule agonists of the RXR signaling pathway (AID 1159527; calls by dose curve; also: nearly all actives have a fitted effect of over 35% in size). Put shortly: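 Agonist mode; 9-cis retinoic acid positive control. HEK 293T UAS-bla reporter cells, 2% charcoal-stripped FBS, 16 hr compound exposure at 37 C/5% CO2. LiveBLAzer B/G FRET substrate 2 hr RT; ex 405, em 460/530 nm.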
Chain of Retinoic acid receptor RXR-alpha (Homo sapiens) (P19793 whole entry, looked up): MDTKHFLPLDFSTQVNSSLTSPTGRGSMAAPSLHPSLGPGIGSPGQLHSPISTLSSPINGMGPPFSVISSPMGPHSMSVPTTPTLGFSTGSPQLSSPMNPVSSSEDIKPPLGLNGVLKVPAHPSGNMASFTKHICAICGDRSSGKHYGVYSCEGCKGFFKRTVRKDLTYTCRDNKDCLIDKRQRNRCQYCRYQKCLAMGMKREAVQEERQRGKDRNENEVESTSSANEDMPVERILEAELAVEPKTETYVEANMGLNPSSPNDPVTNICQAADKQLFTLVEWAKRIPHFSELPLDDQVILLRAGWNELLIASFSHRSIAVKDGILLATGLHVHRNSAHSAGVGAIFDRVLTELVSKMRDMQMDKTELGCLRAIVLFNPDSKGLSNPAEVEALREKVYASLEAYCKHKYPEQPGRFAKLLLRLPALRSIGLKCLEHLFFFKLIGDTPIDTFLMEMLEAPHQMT
For orientation: In qHTS, concentration-response curves come from the screen itself.

Assay [2] is described as follows: qHTS assay to identify small molecule agonists of the RXR signaling pathway - cell viability counter screen (AID 1159529). Also: nearly all actives have a fitted effect of over 50% in size. Also: potency is read from the fitted curve at half-maximal effect. Put shortly:
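Luminescence from CellTiter-Glo (30 min, RT) measured viability in the same wells as the beta-lactamase reporter readout. Cells: GeneBLAzer RXR-alpha HEK 293T, 2% charcoal-stripped FBS. Compound exposure 16 hr, 37 C.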

A short description of assay [3]: qHTS assay to identify small molecule antagonists of the retinoid acid receptor (RAR) signaling pathway - cell viability counter screen (AID 1159551). Also: nearly all actives have a fitted effect of over 35% in size. The method in brief: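 Seed C3RL4 cells; next day add compound, then retinol to 1 uM final; incubate 6 h at 37 C; add CellTiter-Glo; read luminescence after 30 min at RT.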
Assay [4] is described as follows: qHTS assay to identify small molecule antagonists of the retinoic acid receptor (RAR) signaling pathway (AID 1159552; also: nearly all actives have a fitted effect of over 50% in size). The method in brief:
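Luminescence from a RARE luciferase reporter in C3RL4 cells served as read-out. Cells received compounds together with 1 uM final retinol and incubated 6 hr at 37 C before detection reagent was added for 30 min at room temperature.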

The nature of assay [5]: qHTS assay to identify small molecule agonists of the retinoic acid receptor (RAR) signaling pathway (AID 1159553). Also: potency is read from the fitted curve at half-maximal effect. Put shortly:
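Activation of retinol signaling was monitored via a RARE luciferase reporter in C3RL4 cells. After 6 hr compound treatment at 37 C, detection reagent was added for 30 min at room temperature before luminescence reading.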

Assay [6] can be described thus: qHTS assay to identify small molecule antagonists of the estrogen related receptor (ERR) signaling pathway - cell viability counter screen (AID 1224818).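 Also: series mostly up to about 46 µM; viability measured after 17.5 h of compound exposure.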 The method in brief: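 In the same ERR cell assay, compound-treated wells (17.5 h, 37 C) were multiplexed with a fluorogenic viability reagent, CellTiter-Fluor, read after 30 min to flag cytotoxic substances.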
Assay [7] in a line: qHTS assay to identify small molecule antagonists of the estrogen related receptor (ERR) signaling pathway (AID 1224819;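 also: luminescence from an ERR-driven luciferase reporter measured with One-Glo reagent; series mostly up to about 46 µM; nearly all actives have a fitted effect of over 50% in size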). Put shortly:
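qHTS in ERR cells, 2,000/well, 1536 format. Cpd (DMSO) added after 6 h settle, 18 h 37 C. One-Glo luminescence, 30 min RT.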

A short description of assay [8]: qHTS assay to identify small molecule agonists of the estrogen related receptor (ERR) signaling pathway (AID 1224820). The method in brief:
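Cells: ERR line from NTP, 2,000/well. Pre-incubation 6 h, 37 C/5% CO2. Compound (DMSO) pin transfer, 18 h 37 C. One-Glo, 30 min RT, luminescence.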

Assay [9] concerns estrogen-related receptor alpha (ERRalpha) with PGC-1alpha coactivator, human. Put plainly: qHTS assay to identify small molecule antagonists of the estrogen related receptor signaling pathway with the pleiotropic PPARgamma coactivator (PGC) (AID 1224821; calls by dose curve;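 also: series mostly up to about 46 µM; lower luminescence signal means antagonism of PGC/ERR signalling; nearly all actives have a fitted effect of over 50% in size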). Put shortly: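 Luminescent read-out (One-Glo, 30 min at room temperature) following 18 h treatment of PGC/ERR cells at 37 C with compounds delivered in DMSO. Cells had settled 6 h at 37 C/5% CO2 before dosing.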

The nature of assay [10]: qHTS assay to identify small molecule antagonists of the estrogen related receptor signaling pathway with the pleiotropic PPARgamma coactivator (PGC) cell viability counter screen (AID 1224822; also: series mostly up to about 46 µM). The method in brief:
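Compounds in DMSO, with positive and negative controls, were applied to PGC/ERR cells (2,000/well) and left 17.5 h at 37 C before CellTiter-Fluor detection.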

A short description of assay [11]: qHTS assay to identify small molecule agonists of the estrogen related receptor signaling pathway with the pleiotropic PPARgamma coactivator (PGC) (AID 1224823). Put shortly:
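Steps: plate PGC/ERR cells at 2,000 cells/well; incubate 6 h, 37 C/5% CO2; pin-transfer compounds (DMSO); incubate 18 h, 37 C; add One-Glo; 30 min RT; read luminescence.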

Assay [12] can be described thus: qHTS assay to identify small molecule antagonists of the estrogen related receptor (ERR) signaling pathway from Tox21 library - cell viability counter screen (AID 1224834). Also: nearly all actives have a fitted effect of over 30% in size. Also: potency is read from the fitted curve at half-maximal effect. The method in brief:
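CellTiter-Fluor fluorescence measured; ERR cells; 17.5 h compound incubation at 37 C; 30 min reagent step.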

For assay [13], the target named is Luciferin 4-monooxygenase (Photinus pyralis) (UniProt P08659). Put plainly: qHTS assay to identify small molecule inhibitors of firefly luciferase (AID 1224835). Also: series mostly up to about 120 µM; nearly all actives have a fitted effect of over 25% in size. Put shortly: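 Biochemical qHTS: compounds run as interplate titrations against purified firefly enzyme, with D-luciferin and ATP each at its KM concentration. Light output recorded by CCD imaging.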
Chain of Luciferin 4-monooxygenase (Photinus pyralis) (P08659 whole entry, looked up): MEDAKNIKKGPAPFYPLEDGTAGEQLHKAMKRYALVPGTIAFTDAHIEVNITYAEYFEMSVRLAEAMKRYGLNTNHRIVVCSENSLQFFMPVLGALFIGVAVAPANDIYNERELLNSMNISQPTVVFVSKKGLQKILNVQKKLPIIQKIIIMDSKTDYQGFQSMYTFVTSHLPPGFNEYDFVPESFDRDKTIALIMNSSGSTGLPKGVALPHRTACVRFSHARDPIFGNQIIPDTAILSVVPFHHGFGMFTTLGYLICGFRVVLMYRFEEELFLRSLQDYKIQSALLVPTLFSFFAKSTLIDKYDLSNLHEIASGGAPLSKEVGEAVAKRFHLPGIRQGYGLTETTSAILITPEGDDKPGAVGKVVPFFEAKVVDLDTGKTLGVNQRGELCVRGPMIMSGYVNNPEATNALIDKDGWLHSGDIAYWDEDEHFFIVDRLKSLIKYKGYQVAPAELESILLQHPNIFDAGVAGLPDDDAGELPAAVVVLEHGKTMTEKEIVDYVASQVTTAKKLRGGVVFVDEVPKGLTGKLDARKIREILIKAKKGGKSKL

Assay [14] is described as follows: qHTS assay to identify small molecule agonists of the constitutive androstane receptor (CAR) signaling pathway - cell viability counter screen (AID 1224836). Also: series mostly up to about 92 µM; nearly all actives have a fitted effect of over 45% in size. The method in brief: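 Viability read-out: CellTiter-Fluor fluorescence after 23 h compound exposure at 37 C/5% CO2 in double-stable HepG2-CYP2B6-hCAR cells, with PK11195 present at 0.75 uM final; compounds tested in 15-point titration.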

Assay [15] can be described thus: qHTS assay to identify small molecule antagonists of the constitutive androstane receptor (CAR) signaling pathway - cell viability counter screen (AID 1224837). Also: series mostly up to about 92 µM; nearly all actives have a fitted effect of over 45% in size. The method in brief: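 Using CellTiter-Fluor, viability is scored in HepG2 cells stably carrying hCAR and a 2.2kb CYP2B6 reporter after 23 hr compound exposure across 15 concentrations, with CITCO present at 50 nM.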

Assay [16] concerns the target Nuclear receptor subfamily 1 group I member 3 (Homo sapiens) (UniProt Q14994). Put plainly: qHTS assay to identify small molecule antagonists of the constitutive androstane receptor (CAR) signaling pathway (AID 1224838).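 Also: HepG2 cells stably expressing hCAR with CYP2B6 luciferase reporter stimulated by CITCO; nearly all actives have a fitted effect of over 40% in size.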 Put shortly: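 Reporter luminescence was quantified after 24 h exposure of hCAR/CYP2B6-2.2kb double-stable HepG2 cells to compounds at 15 concentrations in the presence of 50 nM CITCO final.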

For assay [17] the target is unchanged. Put plainly: qHTS assay to identify small molecule agonists of the constitutive androstane receptor (CAR) signaling pathway (AID 1224839). Also: nearly all actives have a fitted effect of over 15% in size. Also: potency is read from the fitted curve at half-maximal effect. Put shortly:
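Luminescence read-out (ONE-Glo, 30 min, room temperature) from double-stable HepG2-CYP2B6-hCAR cells exposed 24 h to 15-point compound series in presence of 0.75 uM PK11195 final.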

A short description of assay [18]: qHTS assay to identify small molecule antagonists of the estrogen related receptor signaling pathway with the pleiotropic PPARgamma coactivator (PGC) from Tox21 10K library - cell viability counter screen (AID 1224840; active = well fitted cell-killing curve with a large enough effect in the repeat runs, not every such curve was filed as active; also: nearly all actives have a fitted effect of over 40% in size). Put shortly: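 Here the PGC/ERR cells serve as a cytotoxicity control: they are exposed to compounds for 17.5 hours at 37 C, and live-cell signal is quantified using CellTiter-Fluor fluorescence.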

Assay [19] can be described thus: qHTS assay to identify small molecule antagonists of the estrogen related receptor signaling pathway with the pleiotropic PPARgamma coactivator (PGC) from Tox21 10K library (AID 1224841; call rule not given here). The method in brief: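 Each well held 2,000 PGC/ERR cells, pre-incubated six hours (37 C, 5% CO2). Test substances in DMSO were added by pin tool and left for 18 h at 37 C before luciferase detection by One-Glo.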

Assay [20] is described as follows: qHTS assay to identify small molecule agonists of the estrogen related receptor signaling pathway with the pleiotropic PPARgamma coactivator (PGC) from Tox21 10K library (AID 1224842). Also: nearly all actives have a fitted effect of over 15% in size. The method in brief: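 PGC/ERR reporter cell line, 2,000 cells per well, incubated 6 h at 37 C before 23 nL compound in DMSO was added. After 18 h at 37 C, One-Glo luminescence read following 30 min at room temperature.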

Chain of Nuclear receptor subfamily 1 group I member 3 (Homo sapiens) (Q14994 whole entry, looked up): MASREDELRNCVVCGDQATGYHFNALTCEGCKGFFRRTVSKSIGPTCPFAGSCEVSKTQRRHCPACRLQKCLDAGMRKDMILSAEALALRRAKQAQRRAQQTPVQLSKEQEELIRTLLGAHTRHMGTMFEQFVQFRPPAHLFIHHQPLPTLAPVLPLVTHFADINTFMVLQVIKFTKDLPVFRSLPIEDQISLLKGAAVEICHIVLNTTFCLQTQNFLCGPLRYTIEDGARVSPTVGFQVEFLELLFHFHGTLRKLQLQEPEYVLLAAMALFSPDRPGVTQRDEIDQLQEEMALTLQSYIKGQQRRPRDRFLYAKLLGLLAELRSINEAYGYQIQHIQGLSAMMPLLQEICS

Regarding `Nc1c2c(nc3ccccc13)CCCC2O` (stereo not drawn), the Potency result in assay [1], in assay [2], in assay [4], in assay [5], in assay [12] and in assay [13] was “inactive” in each case. Further, the Potency entry in [14], in assay [15], in assay [16], in assay [17], in assay [18] and in assay [19] was “inactive” each time. For the same molecule, the molecule was classed as inactive in assay [3], in [6], in [7], in assay [8], in assay [9] and in [10]. Moreover, the call in [11] and in assay [20] was inactive.
For the molecule `CCn1ccnc1CC1COc2ccccc2O1` (stereo not drawn), the Potency result in [1], in [2], in [4], in assay [5], in [12] and in assay [13] was “inactive” in each case. Further, the Potency result in assay [14], in assay [15], in [16], in assay [17], in assay [18] and in assay [19] was “inactive” in each case. Further, the molecule was called inactive in [3], in assay [6], in assay [7], in [8], in [9] and in assay [10]. The outcome in assay [11] and in assay [20] was inactive.
Turning to `COC(=O)C1=C(C)NC(C)=C(C(=O)OC)C1c1ccccc1[N+](=O)[O-]`, the Potency entry in [1], in assay [4], in assay [14], in assay [15], in assay [18] and in [19] was “inactive” each time. For the same molecule, the Potency in assay [2] is 27.6 µM (active) and inactive; in assay [5] it was 24.4 µM (active) and inactive; in [12] it was 54.5 µM (active) and inactive. Further, the molecule was classed as inactive in assay [3], in assay [6], in assay [7], in assay [8], in assay [9] and in assay [10]. Also, the result in [11] and in assay [20] was inactive.
In the case of `CCCCOCCOCCOCc1cc2c(cc1CCC)OCO2`, the Potency entry in [1], in assay [2], in [4], in assay [5], in assay [12] and in [14] was “inactive” each time. In addition, the Potency result in assay [15], in assay [16] and in assay [18] was “inactive” each time. Further, the outcome in [3], in assay [6] and in assay [10] was inactive. For the same molecule, the Potency in [17] was 7.79 µM (active) and 11.9 µM (active).
In the case of `COc1ccc(CCN(C)CCCC(C#N)(c2cc(OC)c(OC)c(OC)c2)C(C)C)cc1OC` (stereo not drawn), the Potency entry in assay [1], in assay [2], in [4], in assay [5], in assay [13] and in [16] was “inactive” in each case. Further, the Potency result in assay [17] and in assay [18] was “inactive” in each case. Further, the molecule was classed as inactive in assay [3], in assay [6] and in assay [10]. Also, the Potency in [12] was 29.8 µM (active).
For `N=C(N)c1ccccc1`, the Potency entry in [1], in [2], in assay [4], in assay [5], in [12] and in [14] was “inactive” in each case. Also, the Potency result in [15], in assay [16], in assay [17] and in [18] was “inactive” in each case. The molecule was called inactive in assay [3], in assay [6] and in assay [10].
As for `Nc1cc(=O)[nH]c(N)n1`, the Potency entry in [1], in assay [2], in [4], in assay [5], in [12] and in assay [14] was “inactive” in each case. Further, the Potency result in assay [15], in assay [16], in assay [17] and in assay [18] was “inactive” throughout. Moreover, the result in assay [3], in assay [6] and in assay [10] was inactive.
As to `CC(C[N+](C)(C)C)OC(N)=O` (stereo not drawn), the Potency result in assay [1], in assay [2], in assay [4], in assay [5], in assay [12] and in [13] was “inactive” each time. Also, the Potency entry in assay [14], in [15], in assay [16], in assay [17], in assay [18] and in assay [19] was “inactive” in each case. Besides, the outcome in [3], in assay [6], in assay [7], in assay [8], in assay [9] and in assay [10] was inactive. Further, the molecule was called inactive in assay [11] and in assay [20].
